Screens: PubChem BioAssay, National Center for Advancing Translational Sciences (NCATS)
NS1 function inh: blocks influenza NS1 protein function; Potency, µM (series often up to 46.1 µM); 0.4% of 270,000 active; AID 2326; calls by dose curve; note: actives are rising curves; nearly all actives have a fitted effect of over 50% in size
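S. cerevisiae expressing influenza A NS1, grown in glucose, washed, then diluted 1:100 into pH 6.0 -URA galactose medium with 23 nl compound. Growth recovery read as OD600; NS1-free strain serves as control.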
Shiga toxin inh: inhibitors of Shiga toxin in Vero cells. Vero cells, Shiga toxin protein synthesis inhibition reporter. inhibition, % at 38.7 µM. 9.2% of 290,000 active. AID 2315; in the data active = inhibition mostly above about 28%, no sharp cut-off; inactive = mostly below about 43%
CHX counter: counter-screen for Shiga toxin inhibitors: cycloheximide protein synthesis inhibition; 12% of 300,000 active; cell reporter, cycloheximide protein synthesis inhibition counterscreen; max response, %; in the data active = max response mostly above about 13%, no sharp cut-off; inactive = mostly below about 14%; note: read at 38.3 µM for the half of the compounds with a filed dose
Pf growth 48h: inhibits P. falciparum growth in the first generation, 48 h; P. falciparum luciferase growth in erythrocytes, 48 h; Potency, µM (doses to about 28.7 µM), hits mostly inhibitors; 5.9% of 310,000 active
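Here the parasites carry a stable luciferase gene and grow inside erythrocytes in Albumax-based RPMI medium with compound for one erythrocytic cycle. Activity is scored as loss of luminescent signal.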
Pf growth 96h: P. falciparum growth inhibition at 96 hour, primary screen for plastid delayed-death inhibitors; P. falciparum luciferase reporter growth, 96 h; Potency, µM (series often up to 28.7 µM), usual class: inhibitors; 6.9% of 320,000 active; AID 504834
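Readout is luminescence from an integrated firefly luciferase in P. falciparum. Red cells, 2% hematocrit and 0.05% parasitemia final, were cultured with compound through two parasite generations (96 hours) at 37 C, 5% CO2.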
Sm TGR inh: blocks Schistosoma mansoni thioredoxin glutathione reductase. Q962Y6. purified TGR, DTNB reduction, TNB absorbance 405 nm. Potency, µM (titrated, usually from 114 µM), most hits filed as inhibitors. 3% of 360,000 active; note: nearly all actives have a fitted effect of over 60% in size
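First, TGR (20 nM dispensed) and NADPH were mixed with compound. Second, a 15 min room-temperature incubation followed. Third, further NADPH and then DTNB were added to start the reaction. Finally, TNB absorbance was monitored kinetically.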
Of the large screens only hits and unclear results are named; the others gave an inactive call. Only some compounds are listed: those with a hit (about 21% of all), similar ones and a draw of the others. Unless noted, calls come from the whole dose curve; as a rule, active = well fitted curve in the direction sought with a large enough effect; inconclusive = small, poorly fitted or top-dose-only effect, or another doubt; inactive = no such curve, though single readings can be large; an effect the other way counts as inactive or inconclusive.

Cc1cccc(C(=O)Nc2sc3c(c2C(=O)O)CCCC3)c1	Shiga toxin inh 93, CHX counter 47
CS(=O)(=O)N1CCC(n2c(C(F)(F)F)nc3cccnc32)CC1	none (no result: NS1 function inh, Shiga toxin inh, CHX counter, Pf growth 48h, Pf growth 96h)
O=[N+]([O-])c1ccc(Nc2nc3ccccc3s2)cc1	none (no result: Shiga toxin inh, CHX counter, Pf growth 48h, Pf growth 96h, Sm TGR inh)
CCCNC(=O)c1noc2c1CCc1cc(OC)ccc1-2	Shiga toxin inh 71, CHX counter 48 (no result: NS1 function inh)
COc1ccccc1C(=O)NCCC(=O)Nc1nc2ccccc2[nH]1	none (no result: NS1 function inh, Shiga toxin inh, CHX counter)
COc1cc(C(=O)Nc2cccc(S(=O)(=O)N3CCCC3)c2)c([N+](=O)[O-])cc1OC	none (no result: NS1 function inh, Shiga toxin inh, CHX counter)
CCc1ccc(-n2c(=O)c3cccnc3n2CC(=O)NCc2ccc(F)cc2)cc1	none (no result: NS1 function inh, Shiga toxin inh, CHX counter, Pf growth 48h, Pf growth 96h)
CCN(CC)S(=O)(=O)c1cc(C)ccc1NC(=S)Nc1cccnc1	Sm TGR inh 22µM (no result: NS1 function inh)
Cc1ccc2cc(C#N)c(N3CCCN(C(=O)C4CCCO4)CC3)nc2c1C (stereo not drawn)	none (no result: Pf growth 48h)
COc1cc(OC)c(/C=N/NC(N)=S)cc1Br	Pf growth 96h inconclusive
O=C(NCC1CCCO1)C1CCN(S(=O)(=O)c2cc(Cl)ccc2Cl)CC1 (stereo not drawn)	none
O=C(Nc1cccnc1)OC1CCCCC1	CHX counter 19 (no result: NS1 function inh)
O=C(O)C1C2CCC(C2)C1C(=O)Nc1nc2ccccc2s1 (stereo not drawn)	Pf growth 96h inconclusive
Cc1ccccc1Nc1nc(-c2sc(NC(=O)c3ccccc3)nc2C)cs1	Shiga toxin inh 50, Pf growth 48h 9.3µM, Pf growth 96h 12µM
COC(=O)c1ccc(N2CCN(c3ccccc3)CC2)c(NC(=O)C2CC2)c1	Pf growth 48h inconclusive, Pf growth 96h inconclusive
COc1ccc(OC)c(NC(=O)CSc2nncc3ccc(OC)c(OC)c23)c1	NS1 function inh inconclusive, Pf growth 48h inconclusive, Pf growth 96h 9.3µM
O=C(NCCc1ccccc1)c1cccc(S(=O)(=O)N2CCCCC2)c1	Shiga toxin inh 39.8, CHX counter 28.4
c1ccc(Nc2nc(-c3ccncc3)nc3ccccc23)cc1	Pf growth 96h inconclusive
CCN(CC)C(=O)Oc1ccc2c(=O)c(-c3ccc(OC)cc3)coc2c1	Shiga toxin inh 83, CHX counter 45
O=C(CCSc1nc(-c2ccc3c(c2)OCO3)cc(C(F)(F)F)n1)NCc1ccccc1	Pf growth 48h inconclusive
COc1ccc(-c2nnc(Nc3nc4c(OC)cccc4s3)o2)cc1	none (no result: Pf growth 48h)
COc1cc(N2CCCC2)c(OC)cc1/C=C(/C#N)c1cccc(F)c1	Pf growth 48h 10µM (no result: Pf growth 96h)
COc1ccc(Cl)cc1NC(=S)N(Cc1ccc(C(=O)O)cc1)Cc1ccc(OC)c(OC)c1	Pf growth 48h inconclusive (no result: NS1 function inh)
Cc1nc2c3ccccc3nc(NNC(=O)CCC(=O)N3CCN(c4cccc(Cl)c4)CC3)n2n1	none (no result: NS1 function inh, Shiga toxin inh, CHX counter, Pf growth 48h, Pf growth 96h)
Cc1ccc(C(C(=O)NCc2ccc(F)cc2)N(Cc2ccco2)C(=O)c2snc(C(N)=O)c2N)o1 (stereo not drawn)	Sm TGR inh inconclusive
CCCOP(=O)(c1ccccc1)c1ccccc1	none
Cc1cc(C)c(NC(=O)/C(=C/c2ccco2)c2ccccc2)c(C)c1	Pf growth 96h inconclusive, Sm TGR inh 25µM (no result: Pf growth 48h)
COc1ccc(/C=N/n2c(C)nnc2C)c(OC)c1OC	Shiga toxin inh 68
COCCN(C(=O)COC(=O)Cc1c[nH]c2ccccc12)c1c(N)n(Cc2ccccc2)c(=O)[nH]c1=O	Pf growth 48h inconclusive (no result: NS1 function inh, Shiga toxin inh, CHX counter)
Cc1ccc(C(=O)Cn2nnc(-c3cccs3)n2)cc1	Shiga toxin inh 79, CHX counter 32
N#C/C(=C/c1ccc(-c2ccc(S(N)(=O)=O)cc2)o1)c1nc2ccccc2s1	none
COc1ccc(-n2nc3cc(C)c(NC(=O)c4ccc(-c5ccc(Br)cc5)o4)cc3n2)cc1	none (no result: NS1 function inh, Shiga toxin inh, CHX counter, Pf growth 48h, Pf growth 96h)
CCOc1ccc(N(C)S(=O)(=O)c2ccc(-c3ccc(=O)[nH]n3)s2)cc1	Pf growth 96h 12µM, Sm TGR inh inconclusive
COc1ccc(CNCCCSc2nnnn2-c2ccccc2)cc1	none (no result: NS1 function inh, Shiga toxin inh, CHX counter, Pf growth 48h, Pf growth 96h)
Cc1nc(NC(=O)c2ccccc2)sc1-c1csc(Nc2ccc(F)cc2)n1	NS1 function inh inconclusive, Pf growth 48h inconclusive, Pf growth 96h 3.7µM
N/C(=N/OC(=O)c1ccc(Cl)cc1)c1ncc([N+](=O)[O-])s1	Shiga toxin inh 66, CHX counter 26, Pf growth 48h inconclusive, Pf growth 96h inconclusive
COc1ccc(CNC(=O)Cn2nc(C)c3nn(-c4ccc(Cl)cc4)c(C)c3c2=O)cc1	none (no result: NS1 function inh, Shiga toxin inh, CHX counter, Pf growth 48h, Pf growth 96h)
CCNc1nc(NCC)n2c(SCC(=O)Nc3ccc(Br)cc3F)nnc2n1	Pf growth 48h 12µM, Pf growth 96h inconclusive (no result: NS1 function inh, Shiga toxin inh, CHX counter)
Cc1ccc(Nc2nc(-c3sc(NC(=O)c4ccc([N+](=O)[O-])cc4)nc3C)cs2)cc1	Pf growth 48h 9.3µM, Pf growth 96h 2.6µM
CCCOP(=O)(c1ccc(N(C)C)cc1)C(O)c1ccc(Cl)cc1Cl (stereo not drawn)	Pf growth 48h 7.4µM, Pf growth 96h 13µM
O=C(Nc1ccc(-c2cn3ccccc3n2)cc1)c1ccco1	Shiga toxin inh 68, CHX counter 58
O=C(NCC1CCCO1)c1ccccc1-c1nc(-c2ccc(F)cc2)no1 (stereo not drawn)	none
O=S(=O)(NCC(c1cccnc1)N1CCN(Cc2ccccc2)CC1)c1cc(F)ccc1F (stereo not drawn)	Pf growth 48h inconclusive, Pf growth 96h 10µM
COc1ccc(-c2cc3nc4c(c(=O)n3[nH]2)CCC4)cc1	NS1 function inh inconclusive, CHX counter 21, Pf growth 48h inconclusive
COc1ccc(S(=O)(=O)N2CCN(CC(=O)Nc3cc(Cl)ccc3Cl)CC2)cc1	none (no result: NS1 function inh, Shiga toxin inh, CHX counter)
Cc1cccc(C(=O)Nc2sc3c(c2C(=O)Nc2ccccc2)CCC3)c1	none (no result: NS1 function inh, Shiga toxin inh, CHX counter, Pf growth 48h, Pf growth 96h)
C=CCNC(=O)c1ccccc1NS(=O)(=O)c1ccccc1	Pf growth 96h 9.28µM
O=C(Nc1ccc2nc(-c3cccnc3)[nH]c2c1)C12CC3CC(CC(C3)C1)C2	Pf growth 48h 12µM
Cc1c(C(=O)N2CCN(C(c3ccccc3)c3ccccc3)CC2)oc2ccccc12	Pf growth 48h 6.6µM, Pf growth 96h 15µM (no result: NS1 function inh, Shiga toxin inh, CHX counter)
CCCCn1c(N)c(N(CCOC)C(=O)c2cccc(S(=O)(=O)N(CC)c3ccccc3)c2)c(=O)[nH]c1=O	Pf growth 48h inconclusive, Pf growth 96h inconclusive (no result: NS1 function inh, Shiga toxin inh, CHX counter)
COc1ccc(C(NC(=O)c2c(F)c(F)c(F)c(F)c2F)c2ccccc2)cc1 (stereo not drawn)	Pf growth 48h inconclusive, Pf growth 96h inconclusive
Cc1ccc(C)c(S(=O)(=O)N2CCN(c3nc(-c4cccnc4)nc4ccccc34)CC2)c1	Pf growth 48h 3.3µM, Pf growth 96h inconclusive (no result: NS1 function inh, Shiga toxin inh, CHX counter)
Cc1ccsc1C(=O)N(Cc1nnc(-c2ccccc2Cl)o1)C1CC1	Pf growth 48h inconclusive, Pf growth 96h inconclusive (no result: NS1 function inh, Shiga toxin inh, CHX counter)
Fc1cccc(-c2nnn3c2nc(Cl)c2ccccc23)c1	none (no result: NS1 function inh)
CCCN(Cc1ccccc1)C(=S)NC(=O)c1ccccc1[N+](=O)[O-]	none
Cc1ccc(NC(=O)/C(C#N)=C/c2cccs2)c(C)c1	Shiga toxin inh 101, CHX counter 50
